WT yeast gro inh: growth inhibition of WT yeast, mitochondrial fusion screen | mitochondrial fusion phenotypic screen, WT strain | inhibition, % at 10 µM | hit rate 2.1% among 190,000; in the data active = inhibition above about 58%; tested in S. cerevisiae
ROMK primary: modulates human ROMK potassium channel activity; P48048; Tet-inducible ROMK, thallium flux fluorescence; actives lie on both sides; B-score at 10 µM; hit rate 2% among 130,000;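 active = signal ratio slope over the read window, or its plate-corrected B-score, at least 3 SD from the plate mean, either direction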;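 note: B-score of the F/F0 ratio slope over 7 to 12 s after thallium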
Arbovirus anti: antivirals against arbovirus infection; hit rate 0.37% among 200,000; arbovirus infection cell-based antiviral screen; inhibition, % at 10 µM; in the data active = inhibition above about 30%
PERK inhibitor: human PERK inhibition, primary cell-based screen; Q9NZJ5; CHO PERK-DD fusion, SEAP luminescence translation reporter; inhibition, % at 5.6 µM; hit rate 0.17% among 220,000; AID 1416;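 active = inhibition above the mean inhibition of all tested compounds plus 3 SD, set separately per screening campaign, cut at about 2.9% in these data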;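 note: PERK kinase domain activated by AP20187 dimerizer at 100 nM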
Target sequence (Q9NZJ5 whole entry, looked up, the tested form may be a part): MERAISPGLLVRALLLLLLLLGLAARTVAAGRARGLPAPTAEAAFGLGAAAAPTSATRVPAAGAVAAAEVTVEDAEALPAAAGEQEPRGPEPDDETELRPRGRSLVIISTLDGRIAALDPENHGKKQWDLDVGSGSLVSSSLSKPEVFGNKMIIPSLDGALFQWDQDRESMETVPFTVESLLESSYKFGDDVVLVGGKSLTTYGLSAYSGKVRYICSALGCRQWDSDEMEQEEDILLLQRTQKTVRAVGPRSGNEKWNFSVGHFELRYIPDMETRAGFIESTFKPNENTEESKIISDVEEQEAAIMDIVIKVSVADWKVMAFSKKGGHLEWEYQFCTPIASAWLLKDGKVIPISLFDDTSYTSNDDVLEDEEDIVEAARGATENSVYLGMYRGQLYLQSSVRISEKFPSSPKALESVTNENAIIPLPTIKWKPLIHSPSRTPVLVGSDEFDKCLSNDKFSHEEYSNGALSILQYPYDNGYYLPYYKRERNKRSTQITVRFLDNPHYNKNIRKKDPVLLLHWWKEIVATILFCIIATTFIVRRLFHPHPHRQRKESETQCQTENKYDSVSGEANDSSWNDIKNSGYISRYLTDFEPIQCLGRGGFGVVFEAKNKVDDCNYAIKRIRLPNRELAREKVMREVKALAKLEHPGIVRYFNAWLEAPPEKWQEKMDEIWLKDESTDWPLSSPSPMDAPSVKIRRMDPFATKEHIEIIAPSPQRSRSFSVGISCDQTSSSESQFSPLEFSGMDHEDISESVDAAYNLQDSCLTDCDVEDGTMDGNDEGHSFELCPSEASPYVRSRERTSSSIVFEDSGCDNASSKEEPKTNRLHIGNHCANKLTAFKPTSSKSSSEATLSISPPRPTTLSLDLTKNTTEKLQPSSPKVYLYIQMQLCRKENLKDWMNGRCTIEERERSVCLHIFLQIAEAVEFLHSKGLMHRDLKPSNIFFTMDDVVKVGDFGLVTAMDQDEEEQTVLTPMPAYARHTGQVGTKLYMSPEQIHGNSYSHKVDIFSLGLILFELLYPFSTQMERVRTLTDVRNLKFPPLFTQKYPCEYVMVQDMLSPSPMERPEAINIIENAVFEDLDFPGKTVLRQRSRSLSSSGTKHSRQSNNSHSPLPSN
ROMK retest: retested hit modulating human ROMK potassium channel; normalized thallium flux (F/F0 slope) at 10 µM; hit rate 54% among 3,000; shares compounds with ROMK primary; ROMK thallium flux, fluorescence ratio; stronger effect = lower value;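 active = Flux at 10 µM at least 3 SD below or above vehicle control mean in one or both replicates; inconclusive = no clear call, values can overlap the other calls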
Of the large screens only hits and unclear results are named; the others gave an inactive call (follow-up assays come after a bar, where shown). In the library only some 3.3% were active in any assay of this set; here they are far more common.

CO/N=C(\Cn1ncc(N2CCCC2)c(Br)c1=O)c1ccc(Cl)cc1	none
c1ccc(-c2nc3nonc3nc2-c2ccccc2)cc1	ROMK primary -4.2 | ROMK retest 0.063
O=C(NNC(=S)Nc1ccc(Br)cc1Cl)c1ccncc1	ROMK primary 6 | ROMK retest 0.11
CCOC(=O)c1c(NC(=O)CSc2nnc(C)c(=O)[nH]2)sc(C)c1-c1ccc(C)cc1	none (no result: WT yeast gro inh, ROMK primary, Arbovirus anti)
COc1ccccc1-c1nc(-c2ccccn2)no1	none (no result: ROMK primary)
CC(C)(C)c1ccc(C(=O)N/N=C/c2cccc(Cl)c2)cc1	none
COc1ccccc1C1C=C(c2ccc(Cl)cc2)Nc2nc(NS(C)(=O)=O)nn21 (stereo not drawn)	none (no result: ROMK primary)
COCCn1c(=NC(=O)CSCC(=O)Nc2cc(C)on2)sc2cc(C(=O)OC)ccc21	none | ROMK retest inactive
NC1=NC(=O)/C(=C\c2cc([N+](=O)[O-])ccc2Cl)S1	ROMK primary -2 | ROMK retest 0.066
CCOC(=O)CC1CCCCN1Cc1nc(-c2ccc(F)c(OC)c2)oc1C (stereo not drawn)	ROMK primary -3 | ROMK retest 0.06
COc1ccccc1NC(=O)CCSc1nnnn1C	none (no result: ROMK primary) | ROMK retest inactive
CC(=O)N1N=C(c2cccc(Cl)c2)OC1c1cccc([N+](=O)[O-])c1 (stereo not drawn)	none
O=C(NNc1nc(N2CCOCC2)nc(N2CCOCC2)n1)Nc1ccc(Cl)cc1	none
CCC(=O)Nc1nc2ccc(NC(=O)c3cc(OC)c(OC)c(OC)c3)cc2s1	none (no result: ROMK primary) | ROMK retest 0.064
COc1ccc(C2C=C(c3ccc(Br)cc3)Nc3nc(N4C(=O)CCC4=O)nn32)cc1 (stereo not drawn)	none (no result: ROMK primary)
CCOc1cccc(NC(=O)/C(C#N)=C\c2cccnc2)c1	ROMK primary -3.3 | ROMK retest 0.047
CC(=O)Nc1sc2c(c1C(N)=O)CCCC2	none (no result: ROMK primary)
COc1ccc(C2=C(SC)CC2=NC(C)(C)C)cc1	ROMK primary -4.7 | ROMK retest 0.046
CC1C/C(=C/c2ccncc2)C(=O)/C(=C/c2ccncc2)C1 (stereo not drawn)	WT yeast gro inh 77, ROMK primary -1.8 | ROMK retest 0.05
COC(=O)c1cc(NC(=O)c2ccccc2)c(=O)oc1C/C=N\OCc1ccc(Cl)cc1Cl	ROMK primary -2.8 | ROMK retest 0.065
Cc1occc1C(=O)N1CCN(c2ncccn2)CC1	none (no result: ROMK primary)
COc1ccc(C(=O)N/C(=C\c2ccco2)C(=O)NC2CCS(=O)(=O)C2)cc1 (stereo not drawn)	none
CC(N=C1NS(=O)(=O)c2ccccc21)C(=O)N1CCc2ccccc2C1 (stereo not drawn)	none
O=S(=O)(NCc1ccccc1)NCc1ccccc1	none (no result: ROMK primary) | ROMK retest inactive
Cc1cc(CSc2nc(C)cc(=O)[nH]2)c2ncccc2c1	ROMK primary -11 | ROMK retest inactive
CNC(=O)/C(=C\c1ccc2c(c1)OCO2)NC(=O)c1ccc(Br)cc1	none (no result: ROMK primary)
Cc1cccc(C(=O)NNC(=O)c2ccccc2)c1	none
CN(C)C(=O)COc1ncnc2scc(-c3ccc(F)cc3)c12	none
COc1ccc(Nc2ncnc3scc(-c4ccc(OC)cc4)c23)cc1	WT yeast gro inh 72 | ROMK retest 0.066
Cc1ccc(NC(=O)N2CCCN(Cc3ccc(F)cc3)C2)cc1C	ROMK primary -4 | ROMK retest 0.056
CC1CCN(c2ncnc3c2cnn3-c2ccccc2)CC1	none (no result: ROMK primary)
Cc1cc(F)ccc1N1CCC(N2CCN(CCC(C)C)C(CCO)C2)CC1 (stereo not drawn)	ROMK primary -2.8 | ROMK retest 0.058
Cc1ccc(CSCCNC(=O)c2ccc(Cl)c(S(=O)(=O)N3CCOCC3)c2)cc1	ROMK primary -4 | ROMK retest inactive
c1ccc2c(-c3[nH]ncc3CNCCCn3ncc4ccccc43)cccc2c1	ROMK primary -1.8 | ROMK retest inconclusive
c1ccc2sc(Sc3ncnc4sccc34)nc2c1	none (no result: ROMK primary) | ROMK retest inactive
Nc1c(Cl)ncnc1N/N=C/c1ccncc1	none (no result: WT yeast gro inh, ROMK primary, Arbovirus anti)
CCOc1ccccc1OCC(=O)O	none (no result: ROMK primary)
O=C(CCNc1n[nH]c(=O)[nH]c1=O)N1CCOCC1	none
CCc1ccc2[nH]c(=O)c(CN(CCN(CC)CC)C(=S)NCc3ccco3)cc2c1	ROMK primary -3.3 | ROMK retest 0.064
N#C/C(=C\c1cccnc1)C(=O)Nc1ccccc1	ROMK primary -4.2 | ROMK retest 0.053
CCCN1CCC(NC(=S)Nc2ccc([N+](=O)[O-])cc2)CC1	ROMK primary -4.4 | ROMK retest 0.056
Cc1cc(Cl)ccc1NC(=S)NCc1ccc(Cl)cc1	none (no result: ROMK primary)
c1ccc(CCNc2nc(-c3ccccn3)nc3ccccc23)cc1	none (no result: WT yeast gro inh, ROMK primary, Arbovirus anti) | ROMK retest inconclusive
Brc1ccc(NC2=Nc3ccccc3CC2)cc1	none (no result: ROMK primary) | ROMK retest inactive
O=C(C(=O)N1CCCc2ccccc21)N1CCCc2ccccc21	none
N#CC1=C(N)Oc2n[nH]c(-c3cccs3)c2C1c1ccco1 (stereo not drawn)	ROMK primary -3.5 | ROMK retest 0.053
O=C(Nc1sc2c(c1C(=O)O)CCC2)c1ccco1	none (no result: ROMK primary)
COc1cc2c3c(c1)C(C)CC(C)(C)N3C(=O)C2=O (stereo not drawn)	ROMK primary 3.4 | ROMK retest inactive
C=CCSc1ncccc1C(=O)O	none
Cc1ccc2[nH]c(=O)c(CN(CCCN(C)C)C(=O)Nc3ccc(Cl)cc3)cc2c1	none
CCOc1cc(/C=N/NC(=O)CN2CCCCC2)ccc1OCc1cccc(Cl)c1	ROMK primary -4.6 | ROMK retest inconclusive
O=C(Cn1c2ccccc2c2nc3n(c(=O)c21)CCS3)Nc1ccccc1C(F)(F)F	ROMK primary -3.2 | ROMK retest 0.069
Cc1csc2nc3cc(C(N)=O)ccc3c(=O)n12	none (no result: WT yeast gro inh, ROMK primary, Arbovirus anti, PERK inhibitor) | ROMK retest inactive
CCOc1ncccc1C(=O)N(C)CC(=O)Nc1ccccc1SC	none (no result: ROMK primary)
O=C(Oc1ccc2c3c(c(=O)oc2c1)CCCC3)c1cccs1	none
O=C(Cn1c(CO)nc2ccccc21)Nc1ccccc1Cl	ROMK primary -2.5 | ROMK retest 0.062
CC1CN(C2=Nc3cccc4cccc2c34)CC(C)O1 (stereo not drawn)	ROMK primary -1.8 | ROMK retest 0.063
COc1ccccc1/C=C\C=N\n1c(-c2ccc(Cl)cc2)n[nH]c1=S	none
CNC(=O)NC(=O)CSc1ccc(NC(C)=O)cc1	none (no result: ROMK primary)
O=C(Nc1ccc(OCC(=O)N2CCC(Cc3ccccc3)CC2)cc1)c1ccco1	ROMK primary -3.1 | ROMK retest 0.067
NC(=O)C1(N2CCCCC2)CCN(S(=O)(=O)c2cc(Cl)ccc2Cl)CC1	none (no result: ROMK primary)
C=CCOC(=O)c1sc(NC(=O)c2ccco2)nc1C	none (no result: ROMK primary)
COc1cc(NC(=O)CN2CCN(c3ccccc3O)CC2)c(C)cc1[N+](=O)[O-]	ROMK primary -4.4 | ROMK retest 0.049
CN(C)c1ccnc(NCc2ccccc2)c1C#N	none (no result: ROMK primary)
Cc1cc(-c2nc3ncccc3o2)ccc1NC(=O)CC(C)C	none (no result: ROMK primary)
O=C(OCc1ccc(F)cc1)c1ccc2c(c1)-c1ccccc1C2=O	none (no result: ROMK primary)
O=C1c2ccccc2C(O)(c2ncc[nH]2)N1CCc1ccccc1 (stereo not drawn)	none (no result: ROMK primary)
CCOC(=O)Cn1cc(/C=C/[N+](=O)[O-])c2ccccc21	ROMK primary -3.45 | ROMK retest 0.0355
Fc1ccc(-c2nn(-c3ccccc3)cc2CNCc2ccccc2)cc1	ROMK primary -2.6 | ROMK retest 0.047
O=C(O)CC1(CC(=O)Nc2ccc(F)c(Cl)c2)CCCCC1	none (no result: WT yeast gro inh, ROMK primary, Arbovirus anti)

Assay outcomes (PubChem)
